{"source": "ChEMBL document CHEMBL3988442", "about": "“University of Dundee, Small-Polar-MMV Screening Library” (2021)", "tested_on": "Leishmania donovani", "assay": "Leishmania intramacrophage assay", "format": "functional, organism-based", "parameters": "scale not given: in the data most compounds retested in dose-response had high values", "note": "Among all 69,000 compounds or so, about 1,000 (1.4%) showed an effect of 50% or more. Many of the other results were omitted from the sample, so strong results are more common in it than they were."}
{"smiles": "O=C1CCCN1c1cccc(CNCc2nc(-c3ccco3)no2)c1", "values": [{"measurement": "Percent Effect", "setting": "30.3 µM, […]", "result": -19.6, "unit": "%"}]}
{"smiles": "Cc1ccc2nc(CN(C)Cc3[nH]nc4c3CCC4)[nH]c2c1C", "values": [{"measurement": "Percent Effect", "setting": "30.3 µM, […]", "result": 40.9, "unit": "%"}]}
{"smiles": "Cc1ccc2nc(CN(C)Cc3n[nH]c4c3CCCCC4)[nH]c2c1C", "values": [{"measurement": "Percent Effect", "setting": "30.3 µM, […]", "result": 99.15, "unit": "%"}]}
{"smiles": "COc1nc2cc(C)ccc2cc1CN(C)Cc1n[nH]c2c1CCCC2", "values": [{"measurement": "Percent Effect", "setting": "30.3 µM, […]", "result": 19.2, "unit": "%"}]}
{"smiles": "Cc1ccc2[nH]c(CN(C)Cc3ccccc3C(=O)O)nc2c1", "values": [{"measurement": "Percent Effect", "setting": "30.3 µM, […]", "result": 25.21, "unit": "%"}]}
{"smiles": "Cc1ccc2[nH]c(CN(C)Cc3n[nH]c4c3CCC4)nc2c1", "values": [{"measurement": "Percent Effect", "setting": "30.3 µM, […]", "result": 65.71, "unit": "%"}]}
{"smiles": "CN(Cc1cc2n(n1)CCNC2)Cc1n[nH]c2c1CCCCC2", "values": [{"measurement": "Percent Effect", "setting": "30.3 µM, […]", "result": 33.41, "unit": "%"}]}
{"smiles": "CC(C)C(C(=O)N1CCN(c2ccncc2)CC1)n1cncn1", "note": "(stereo unspecified)", "values": [{"measurement": "Percent Effect", "setting": "30 µM, 30.03 µM", "result": 24.05, "unit": "%"}]}
{"smiles": "CCOc1ccc(Cl)c(C(=O)N2CCCN(CC(N)=O)CC2)n1", "values": [{"measurement": "Percent Effect", "setting": "30 µM", "result": -7.749, "unit": "%"}]}
{"smiles": "N#Cc1cc2c(=O)n(CC(O)Cc3ccccc3)ccc2[nH]c1=O", "note": "(stereo unspecified)", "values": [{"measurement": "Percent Effect", "setting": "30.3 µM, […]", "result": 33.38, "unit": "%"}]}
{"smiles": "N#Cc1cc2c(=O)n(CC(O)C(F)(F)F)ccc2[nH]c1=O", "note": "(stereo unspecified)", "values": [{"measurement": "Percent Effect", "setting": "30.3 µM, […]", "result": 28.06, "unit": "%"}]}
{"smiles": "N#Cc1cc2c(=O)n(CC(O)c3cccc(O)c3)ccc2[nH]c1=O", "note": "(stereo unspecified)", "values": [{"measurement": "Percent Effect", "setting": "30.3 µM, […]", "result": 52.32, "unit": "%"}]}
{"smiles": "Cc1cnc(N2CCC3(CC(=O)N(Cc4csc(C)n4)C3)C2)nc1.O=C(O)C(F)(F)F", "note": "(stereo unspecified)", "values": [{"measurement": "Percent Effect", "setting": "30.3 µM, […]", "result": -11.16, "unit": "%"}]}
{"smiles": "CC(=O)N1CCC12CCN(Cc1ccco1)CC2.O=C(O)C(F)(F)F", "values": [{"measurement": "Percent Effect", "setting": "30.3 µM, […]", "result": 4.08, "unit": "%"}]}
{"smiles": "Cc1ccc(CN2CCOC3(CCN(CC4CCOC4)CC3)C2)cc1.O=C(O)C(F)(F)F.O=C(O)C(F)(F)F", "note": "(stereo unspecified)", "values": [{"measurement": "Percent Effect", "setting": "30.3 µM, […]", "result": 54.23, "unit": "%"}]}
{"smiles": "Cc1ccc(CN2CCC3(CC2)CCN(Cc2ccoc2)CC3)cc1.O=C(O)C(F)(F)F.O=C(O)C(F)(F)F", "values": [{"measurement": "Percent Effect", "setting": "30.3 µM, […]", "result": 75.99, "unit": "%"}]}
{"smiles": "COCCC(=O)N1CCC2(CCN(Cc3ccc(C)cc3)CC2)C1.O=C(O)C(F)(F)F", "values": [{"measurement": "Percent Effect", "setting": "30.3 µM, […]", "result": 52.88, "unit": "%"}]}
{"smiles": "COCCC(=O)N1CC2(CCN(Cc3cccc(Cl)c3)CC2)C1.O=C(O)C(F)(F)F", "values": [{"measurement": "Percent Effect", "setting": "30 µM, 30.03 µM", "result": 20.28, "unit": "%"}]}
{"smiles": "O=C(O)C(F)(F)F.c1cnc(N2CCOC3(CCN(CC4CCOC4)CC3)C2)nc1", "note": "(stereo unspecified)", "values": [{"measurement": "Percent Effect", "setting": "30.3 µM, […]", "result": 38.06, "unit": "%"}]}
{"smiles": "COCC(=O)N1CCC2(CCN(Cc3ccc(C)cc3)CC2)CC1.O=C(O)C(F)(F)F", "values": [{"measurement": "Percent Effect", "setting": "30.3 µM, […]", "result": 16.03, "unit": "%"}]}
{"smiles": "COCCC(=O)N1CCC2(CCN(Cc3cccc(F)c3)CC2)C1.O=C(O)C(F)(F)F", "values": [{"measurement": "Percent Effect", "setting": "30.3 µM, […]", "result": 10.96, "unit": "%"}]}
{"smiles": "CN1CCNC(=O)C12CCN(Cc1ccco1)CC2.O=C(O)C(F)(F)F.O=C(O)C(F)(F)F", "values": [{"measurement": "Percent Effect", "setting": "30.3 µM, […]", "result": 23.48, "unit": "%"}]}
{"smiles": "CN1CCOCC12CCN(Cc1ccoc1)CC2.O=C(O)C(F)(F)F.O=C(O)C(F)(F)F", "values": [{"measurement": "Percent Effect", "setting": "30.3 µM, […]", "result": 10.68, "unit": "%"}]}
{"smiles": "Cc1ccc(CN2CCC3(CC2)CCN(Cc2ccco2)CC3)cc1.O=C(O)C(F)(F)F.O=C(O)C(F)(F)F", "values": [{"measurement": "Percent Effect", "setting": "30.3 µM, […]", "result": 86.21, "unit": "%"}]}
{"smiles": "Cc1cc(C(=O)N2C[C@@H]3OCCN(CCN4CCCC4)[C@@H]3C2)c(C)o1.O=C(O)C(F)(F)F", "values": [{"measurement": "Percent Effect", "setting": "30.3 µM, […]", "result": 6.684, "unit": "%"}]}
{"smiles": "Cc1cc(C(=O)Nc2ccc3c(ccn3CCN3CCOCC3)c2)on1", "values": [{"measurement": "Percent Effect", "setting": "30.3 µM, […]", "result": -2.631, "unit": "%"}]}
{"smiles": "CC(C)SCC(=O)N1CCc2c(nc(N(C)C)nc2N(C)C)C1", "values": [{"measurement": "Percent Effect", "setting": "30 µM, 30.03 µM", "result": 7.439, "unit": "%"}]}
{"smiles": "CC(C)C(C)(C#N)NC(=O)Cn1cc(C(N)=O)c(-c2ccccc2)n1", "note": "(stereo unspecified)", "values": [{"measurement": "Percent Effect", "setting": "30.3 µM, […]", "result": -11.84, "unit": "%"}]}
{"smiles": "CCOCC(=O)NCCn1ccc(-c2ccccn2)n1", "values": [{"measurement": "Percent Effect", "setting": "30.3 µM, […]", "result": 14.51, "unit": "%"}]}
{"smiles": "CCOc1ccc(Cl)cc1C(C(=O)O)N1CCOCC1", "note": "(stereo unspecified)", "values": [{"measurement": "Percent Effect", "setting": "30.3 µM, […]", "result": 26.6, "unit": "%"}]}
{"smiles": "CC(Cn1cncc1-c1cnn(C2CCCCC2)c1)N1CCCCC1.Cl", "note": "(stereo unspecified)", "values": [{"measurement": "Percent Effect", "setting": "30.3 µM, […]", "result": 20.46, "unit": "%"}]}
{"smiles": "CC(O)CN1CCN(C(=O)CN(C)c2ccc(C#N)cn2)CC1", "note": "(stereo unspecified)", "values": [{"measurement": "Percent Effect", "setting": "30.3 µM, […]", "result": -1.14, "unit": "%"}]}
{"smiles": "Cc1ccc(CN2CCOC3(COCCN(Cc4ccncc4)C3)C2)o1.O=C(O)C(F)(F)F.O=C(O)C(F)(F)F.O=C(O)C(F)(F)F", "note": "(stereo unspecified)", "values": [{"measurement": "Percent Effect", "setting": "30.3 µM, […]", "result": 5.942, "unit": "%"}]}
{"smiles": "O=C(O)C(F)(F)F.O=C(O)C(F)(F)F.c1cncc(-c2ccc3c(c2)CCC32CCN(Cc3ccco3)CC2)c1", "values": [{"measurement": "Percent Effect", "setting": "30.3 µM, […]", "result": 59.2, "unit": "%"}]}
{"smiles": "CN(C)CC(=O)N1CCC2(CCc3cc(-c4cccnc4)ccc32)CC1.O=C(O)C(F)(F)F.O=C(O)C(F)(F)F", "values": [{"measurement": "Percent Effect", "setting": "30.3 µM, […]", "result": 37.66, "unit": "%"}]}
{"smiles": "O=C(O)C(F)(F)F.O=C(O)C(F)(F)F.O=C(O)C(F)(F)F.c1coc(CN2CCOC3(COCCN(Cc4ccncc4)C3)C2)c1", "note": "(stereo unspecified)", "values": [{"measurement": "Percent Effect", "setting": "30.3 µM, […]", "result": 52.19, "unit": "%"}]}
{"smiles": "O=C(O)C(F)(F)F.O=C(O)C(F)(F)F.c1cncc(-c2ccc3c(c2)CCC32CCN(Cc3nccs3)CC2)c1", "values": [{"measurement": "Percent Effect", "setting": "30.3 µM, […]", "result": 20.15, "unit": "%"}]}
{"smiles": "Cc1ccc(CN2CCC3(CCN(Cc4ccncc4)CC3)CC2)cc1", "values": [{"measurement": "Percent Effect", "setting": "30.3 µM, […]", "result": 75.36, "unit": "%"}]}
{"smiles": "Cn1ccnc1CN1CCC2(CC1)CCN(Cc1ccoc1)C2.O=C(O)C(F)(F)F.O=C(O)C(F)(F)F", "values": [{"measurement": "Percent Effect", "setting": "30.3 µM, […]", "result": 10.21, "unit": "%"}]}
{"smiles": "CS(=O)(=O)N1CCOCC2(CN(Cc3ccco3)CCO2)C1.O=C(O)C(F)(F)F", "note": "(stereo unspecified)", "values": [{"measurement": "Percent Effect", "setting": "30 µM, 30.03 µM", "result": -12.04, "unit": "%"}]}
{"smiles": "COCCC(=O)N1CC2(CCN(Cc3ccncc3)CC2)C1", "values": [{"measurement": "Percent Effect", "setting": "30.3 µM, […]", "result": 34.97, "unit": "%"}]}
{"smiles": "Cc1ccc(CN2CCCC3(CCN(Cc4ccoc4)CC3)C2)cc1.O=C(O)C(F)(F)F.O=C(O)C(F)(F)F", "values": [{"measurement": "Percent Effect", "setting": "30.3 µM, […]", "result": 70.84, "unit": "%"}]}
{"smiles": "Cc1ccc(CN2CCN(Cc3ccncc3)CC2=O)cc1", "values": [{"measurement": "Percent Effect", "setting": "30.3 µM, […]", "result": -11.56, "unit": "%"}]}
{"smiles": "COCCN1CC[C@@H]2O[C@@H](COCC(=O)N3CCCC3)CC[C@@H]21.O=C(O)C(F)(F)F", "values": [{"measurement": "Percent Effect", "setting": "30 µM, 30.03 µM", "result": 27.81, "unit": "%"}]}
{"smiles": "CO[C@H]1CO[C@@]2(CCCN(C(=O)N(C)C)C2)C1", "values": [{"measurement": "Percent Effect", "setting": "30.3 µM, […]", "result": 25.22, "unit": "%"}]}
{"smiles": "O=C(NCCCn1nc2ccccn2c1=O)NCCC1CCC1", "values": [{"measurement": "Percent Effect", "setting": "30.3 µM, […]", "result": 27.05, "unit": "%"}]}
